Source: PubChem
An excerpt weighted towards active compounds, which were near 12% of everything screened.
KCC2 mod: KCC2 (human) Cl- transport modulation | KCC2 cells, thallium flux FluoZin-2 fluorescence | B-score of Tl+ flux slope (higher = more flux/activation; lower = inhibition) at 10 µM | AID 1456 | 2.2% of 190,000 active;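 active = thallium flux slope and its plate-corrected score both differing from the plate sample mean at a set confidence after two filtering rounds, in either direction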;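 also: slope of fluorescence scaled to starting intensity during 10 to 20 s after thallium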
Calpain2 inh: calpain II (pig) inhibition | AID 1236 | inhibition, % at 16 µM | purified calpain II, fluorogenic peptide substrate, 30 min | 0.37% of 220,000 active;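 active = inhibition above about 50%, limit read from the data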
WT yeast gro inh: growth inhibition of WT yeast, mitochondrial fusion screen | 2.1% of 190,000 active | mitochondrial fusion phenotypic screen, WT strain | inhibition, % at 10 µM; in the data active = inhibition above about 58%; tested in S. cerevisiae
L major viab: Leishmania major promastigote growth inhibition | inhibition, % at 10 µM | 9% of 200,000 active | Leishmania major promastigotes, resazurin fluorescence viability | AID 1063; in the data active = inhibition above about 50%;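 also: promastigotes grown with compound for 44 hours at 28 °C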
ROMK primary: human ROMK K+ channel modulation, primary screen; 2% of 130,000 active; P48048; B-score at 10 µM; AID 1918; Tet-inducible ROMK, thallium flux fluorescence; actives lie on both sides;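 active = signal ratio slope over the read window, or its plate-corrected B-score, at least 3 SD from the plate mean, either direction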;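 also: B-score of the F/F0 ratio slope over 7 to 12 s after thallium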
Numbers without * were called inactive; / = not tested or not shown.

SMILES	KCC2 mod	Calpain2 inh	WT yeast gro inh	L major viab	ROMK primary
Nc1ccccc1Nc1cc(-c2cccc(Cl)c2)nn1-c1ccccc1	1.3	21	75*	11	/
O=[N+]([O-])c1nn(-c2ccc3c(c2)OCCO3)n(O)c1=NCc1ccc(F)cc1	-1.4	23	7	97*	-0.17
O=C(c1cc2cc(Br)ccc2o1)N1CCCC1	-1.4	3	15	-1	0.039
C=CCOc1c(Cl)cc(CNc2ccc(N(C)C)cc2)cc1OC	/	6	54	101*	/
Cc1cccc(COCC(Cc2ccccc2)N2CCN(C(=O)c3ccc(C(F)(F)F)cc3)CCC2=O)c1 (stereo not drawn)	-0.53	14	42	21	-1.3
CN(C)Cc1ccccc1Sc1ccccc1Br	-0.73	3	8	18	-0.1
COc1ccc(Nc2nc(Cl)nc(N3CCN(c4ccc(OC)cc4)CC3)n2)cc1	0.39	-24	9	53*	-0.74
CCOc1ccc(/C=C2\SC(=O)N(CCNC(=O)C3COc4ccccc4O3)C2=O)cc1OC (stereo not drawn)	0.83	-72	9	71*	-1.7
CCOC(=O)Cc1csc(NC(=O)c2cccs2)n1	-1.5	19	11	-2	/
Cc1cc(C2=CC(C)(c3cc(C)oc3C)Nc3nc(C(F)(F)F)nn32)c(C)o1 (stereo not drawn)	0.28	-44	13	3	/
C/C(=N\Nc1ccc(C#N)cc1[N+](=O)[O-])c1ccc(C)o1	-0.42	-1	/	/	/
O=C(CCCCn1c(=O)c2ccccc2n(CC(=O)NC2CCCC2)c1=O)NC1CCCC1	0.85	0	42	-5	/
CC1=C(OC(=O)c2ccccc2)C(C)(C)C(c2ccc(Br)cc2)OC1=O (stereo not drawn)	-0.67	-17	66*	0	/
c1ccc2c(c1)[nH]c1c(NCC3CCCO3)ncnc12 (stereo not drawn)	-0.051	-70	-5	86*	/
Cc1cccc(NC(=O)/C=C/c2ccc([N+](=O)[O-])s2)c1	-0.23	7	0	100*	0.32
CCC(C(=O)NC(C)CCc1ccccc1)n1nc(C)n2c(cc3occc32)c1=O (stereo not drawn)	-5.5*	-15	4	15	/
Cc1cccc2sc(NC(=O)c3cc(S(=O)(=O)N(C)C)ccc3N3CCCC3)nc12	-1.2	-136	5	52*	-0.76
CCc1nnc(NS(=O)(=O)c2ccc(NC(=S)NC(=O)c3ccc(OC)cc3)cc2)s1	-0.72	39	6	55*	-0.23
Cc1ccccc1OCCN(C#N)c1nc(N(C)C)nc(N(C)C)n1	-1.2	28	28	2	-0.0029
CC1(C)C2CC=C(/C=N/NC(=O)c3ccc(O)cc3)C1C2 (stereo not drawn)	0.32	20	0	94*	/
Cc1ccc(S(=O)(=O)Nc2ccc(N3CCCCC3)cc2)cc1	-0.24	27	8	16	0.41
COc1ccc(CN(C)C2CCCCC2)cc1	-0.35	2	12	87*	/
COc1ccc(/C=C2/SC(=O)N(CCNC(=O)C3COc4ccccc4O3)C2=O)cc1 (stereo not drawn)	-0.51	14	9	-2	/
OCCCCCN=c1cc(-c2ccccc2)oc2ccc(Cl)cc12	-0.49	18	3	95*	/
c1ccc(Nc2cccc(Nc3ccccc3)c2)cc1	0.95	44	71*	30	0.15
SMILES	KCC2 mod	Calpain2 inh	WT yeast gro inh	L major viab	ROMK primary
COc1cc(-c2cc(C(=O)Nc3ccc(N4CCOCC4)cc3)c3ccccc3n2)cc(OC)c1OC	/	-7	/	/	/
CC(C)c1ncc(S(=O)(=O)c2ccc(C(F)(F)F)cn2)c(N)n1	-0.015	-18	/	/	/
Cc1cccnc1NC(=O)/C=C/c1ccc2c(c1)OCO2	0.24	-95	1	-4	/
CC(CCc1ccccc1)NC(=O)CSc1ccccc1 (stereo not drawn)	-1.7	24	-2	52*	-0.12
O=C(N/N=C\c1ccc(F)cc1)c1ccc(Cn2cc(Br)c([N+](=O)[O-])n2)o1	-0.083	11	-6	21	-0.97
CCCCCC1CCC(c2n[nH]c(=S)n2C)CC1 (stereo not drawn)	2.7	28	65*	10	-0.045
CCOc1cc(/C=C2\C(=O)N(c3nc(-c4ccc(Br)cc4)cs3)N=C2c2ccccc2)ccc1O	/	-92	1	100*	0.96
CCCCN(CC)CCNC(=O)c1cc2c(=O)n(C)c3ccccc3c2n1C	/	-47	11	77*	/
Cc1cccc(CN2CCN(C(=S)Nc3ccccc3)CC2)c1	-0.37	-16	8	-5	-0.62
COc1cc(NC(=O)c2ccc(OC)c([N+](=O)[O-])c2)ccc1NC(=O)c1cccs1	1.3	20	4	84*	/
Nc1nc(C23CC4CC(CC(C4)C2)C3)[nH]c(=O)n1	0.83	20	/	/	/
O=C(COc1ccc(S(=O)(=O)NC2CCCCC2)cc1)N1CCN(c2ccc(F)cc2)CC1	/	14	9	16	/
CC(=O)c1cc(CN2CCN(Cc3ccc(C)cc3)C(CCO)C2)cs1 (stereo not drawn)	0.04	-21	2	73*	0.85
CCOc1ccc(CNc2ccc(N3CCCC3)cc2)cc1	1.1	-27	0	100*	-0.23
Cc1cc(C(=O)COC(=O)c2ccc[nH]c2=O)c(C)n1-c1ccccc1	0.4	28	14	71*	0.21
CCOC(=O)c1c(NC(=O)c2ccccc2C)sc2c1CC(C)(C)OC2	-3.7	7	22	72*	0.81
O=C(C1CCN(S(=O)(=O)c2cccc3nsnc23)CC1)N1CCCc2ccccc21	-4	14	-5	8	/
CN(c1ccccc1)S(=O)(=O)c1ccc(NC(=O)c2ccccc2)cc1	-1	20	-2	24	/
Cc1ccc(-c2nc(N)sc2-c2ccccc2)cc1C	0.064	0	73*	22	/
Cc1cc(NC(=O)C2C3C(=O)N(Cc4ccc(Cl)cc4)C(C(=O)NCc4ccccc4)C34C=CC2(C)O4)no1 (stereo not drawn)	/	-10	6	-5	-0.63
COc1ccc(NS(=O)(=O)c2cccc(N/C(=N\S(=O)(=O)c3ccccc3)c3ccc(F)cc3)c2)cc1	-1.6	-31	-22	76*	/
Cc1ccccc1OCC(O)CN1CCN(CC(O)COc2ccccc2C)CC1 (stereo not drawn)	0.095	22	0	63*	-0.19
CCOc1cc(/C=C(\C#N)C(=O)NCC2CCCO2)ccc1O (stereo not drawn)	0.5	3	3	64*	-0.98
CCOC(=O)C1(Cc2ccc(Cl)cc2)CCN(Cc2ccon2)CC1	0.53	-5	3	95*	-0.21
O=C(Cn1c(=O)oc2cc(S(=O)(=O)N3CCCC3)ccc21)NC1CCCc2ccccc21 (stereo not drawn)	-0.71	3	14	100*	/
SMILES	KCC2 mod	Calpain2 inh	WT yeast gro inh	L major viab	ROMK primary
O=S(=O)(/N=C(/Nc1ccc(Cl)c(S(=O)(=O)Nc2ccccc2Cl)c1)c1ccc(F)cc1)c1ccccc1	0.25	-114	9	4	0.16
CN1CCN(NC(=O)c2cccc3ccccc23)CC1	0.047	17	14	-2	0.51
Cc1ccc(CSc2ncnc3c2cnn3Cc2ccccc2)cc1C	1	14	28	1	-0.72
COc1ccc(C(=O)Cn2c(C(=O)/C=C/c3ccccc3)nc3ccccc32)cc1	0.0091	-299	14	89*	0.53
O=C(CCl)N(c1ccccc1)C1CCCCC1	-0.48	-8	-5	89*	-1.2
Cc1cc2ccccn2c1C(=O)Nc1cccc(Cl)c1	-1.9	-31	1	-5	/
